The subject of assay [1] is Human papillomavirus type 1a protein E7 (residues 44-93). Nature of the assay: small molecules binding HPV E7 44-93 – biochemical, small-molecule microarray, residues 44-93, 635 nm fluorescence, primary screen (AID 1108).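 Note: E7 fragment applied at 1 µg/mL in TBST for 1 h at 4 C; score combines spot fluorescence with its signal to noise ratio.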 The conditions noted are these: fluorescence 635 nm, higher = more signal.
The nature of assay [2]: hepatitis C replication reporter changes, two-sided – Huh7 cells, luciferase reporter, HCV replication inhibitor project, primary screen (AID 1109).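 Note: huh7 hepatoma cells harbouring a luciferase neomycin HCV replicon reporter; luciferase luminescence as measure of HCV replicon replication; test concentration not given here.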 Particulars: Huh7 HCV replicon luciferase reporter, 48 h; higher = more signal. A general note: Reporter assays use an easily measured gene product as a stand-in for the process of interest.
The target of assay [3] is Left-right determination factor 2 (Homo sapiens) (UniProt O00292). Nature of the assay: small molecules binding LEFTY2 protein – biochemical, small-molecule microarray, 635 nm fluorescence scan, primary screen (AID 1110). The conditions noted are these: higher = more signal.
Assay [4] has as its target Calmodulin-1 (Homo sapiens) (UniProt P0DP23). The experiment in a line: small molecules binding calmodulin-1 with EGTA – biochemical, small-molecule microarray, Cy5-labelled CALM1, profiling panel (AID 1111).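 Note: labelled calmodulin applied in Tris saline Tween buffer holding calcium plus EGTA and DTT.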 Particulars: Cy5-CALM1 binding fluorescence, higher = more signal.
Assay [5] shares this target. Nature of the assay: small molecules binding Ca-loaded calmodulin-1 – biochemical, small-molecule microarray, Cy5-labelled CALM1, plus calcium, artefact control for SMM control-protein annotation, profiling panel (AID 1112).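 Note: score merges spot fluorescence with signal to noise from triplicate slides.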 Particulars: Cy5-CALM1 binding fluorescence, higher = more signal.
A short description of assay [6]: probe aWnt5a binding to arrayed compounds – biochemical, biotinylated probe, 635/667 nm fluorescence, primary screen (AID 1113).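 Note: score merges 667 nm fluorescence intensity with signal-to-noise per printed feature.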 Particulars: small-molecule microarray, higher = more signal.
Assay [7] in a line: probe aShh binding to arrayed compounds – biochemical, biotinylated probe, 635/667 nm fluorescence, primary screen (AID 1114).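 Note: probe is biotin-labelled aShh protein from a stem cell growth factor screen; measures binding of labelled protein to compounds printed on the slide; score merges feature fluorescence at 667 nm with signal-to-noise.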 The conditions noted are these: small-molecule microarray, higher = more signal.
The nature of assay [8]: probe aNog binding to arrayed compounds – biochemical, biotinylated probe, 635/667 nm fluorescence, primary screen (AID 1115).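 Note: probe is biotinylated aNog protein used at 0.15 µg/mL for 1 h at 4 C; z-score combines 667 nm fluorescence of each spot with its signal to noise.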 Particulars: small-molecule microarray, higher = more signal.
For assay [9], the target named is Torsin-1A-interacting protein 1 (Homo sapiens) (UniProt Q5JTV8). The experiment in a line: compound microarray binding of lysate hLAP1 – cell lysate, small-molecule microarray, COS7 lysate, 635/667 nm fluorescence, primary screen (AID 1116). The conditions noted are these: 635 nm fluorescence, higher = more signal.
Assay [10] has as its target Alpha-bungarotoxin (Bungarus multicinctus) (UniProt P60615). Nature of the assay: compounds binding labelled alpha-BTX control protein – biochemical, small-molecule microarray, Alexa647 label, 635/667 nm fluorescence, artefact control for SMM control protein annotation, profiling panel (AID 1117). Particulars: alpha-BTX-A647 binding fluorescence, higher = more signal.
Assay [11] addresses Albumin (Bos taurus) (UniProt P02769). Nature of the assay: compounds binding labelled BSA control protein – biochemical, small-molecule microarray, Alexa647 label, 635/667 nm fluorescence, artefact control for SMM control protein annotation, profiling panel (AID 1118).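 Note: score merges 667 nm emission intensity and signal-to-noise per printed compound spot.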 Particulars: BSA-A647 binding, fluorescence 635 nm, higher = more signal.
Assay [12] is described as follows: probe aXIP binding to arrayed compounds – biochemical, NeuroSMM set, 635/667 nm fluorescence, primary screen (AID 1119).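 Note: probe is the protein aXip251-270 applied at 1 µg/mL to compound-printed slides; binding of probe to printed compounds measured as 667 nm fluorescence plus signal to noise.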 Particulars: small-molecule microarray, higher = more signal, called active from +8 up or from −8 down.
A short description of assay [13]: probe aNOTCH3 binding on compound microarray – biochemical, small-molecule microarray, 635/667 nm fluorescence, primary screen (AID 1120).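 Note: probe is a biotin-tagged antibody raised against NOTCH3 rather than NOTCH3 protein; score merges spot fluorescence near 667 nm with spot signal to noise.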 Particulars: higher = more signal.
Assay [14] is described as follows: probe aNOTCH2 binding on compound microarray – biochemical, small-molecule microarray, 635/667 nm fluorescence, primary screen (AID 1121).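 Note: score merges feature fluorescence read at 667 nm with its signal to noise.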 The conditions noted are these: higher = more signal.
Assay [15] deals with Carbonic anhydrase 2 (Homo sapiens) (UniProt P00918). The experiment in a line: compounds binding carbonic anhydrase 2 – biochemical, small-molecule microarray, Alexa647-labelled CAII, profiling panel (AID 1122). The conditions noted are these: CAII-A647 binding fluorescence, higher = more signal.
Assay [16] in a line: COS7 lysate on small-molecule microarray, probe aHis, 635 nm (AID 1123).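 Note: z-score combines 667nm fluorescence intensity with signal-to-noise per printed compound spot.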 Particulars: COS7 cell lysate, fluorescence, higher = more signal.
Assay [17] is described as follows: probe aLAP1 signal on lysate-treated microarray – cell lysate, small-molecule microarray, COS7 lysate, primary screen (AID 1124).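 Note: lysate comes from COS7 cells expressing LAP1 and is applied at 0.3 µg/mL; score merges spot fluorescence near 667 nm with signal-to-noise over triplicate slides.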 Particulars: probe aLAP1, fluorescence, higher = more signal.
The subject of assay [18] is Sam68 (KHDRBS1). Nature of the assay: compounds binding KHDRBS1 protein – biochemical, small-molecule microarray, 635 nm fluorescence, primary screen (AID 1125).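 Note: score merges 667 nm channel intensity with signal to noise over triplicate slides.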 Particulars: higher = more signal.
Assay [19] concerns Chordin-like protein 2 (CHRDL2). Nature of the assay: compounds binding chordin-like 2 – biochemical, small-molecule microarray, 635 nm fluorescence, primary screen (AID 1126).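 Note: printed compound slides probed with Chrdl2 protein at 4 µg/mL for 1 h at 4 C; score merges 667 nm emission intensity with signal to noise over three replicate slides.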 Particulars: fluorescence 635 nm, higher = more signal.
Assay [20] deals with Concanavalin-A (Canavalia ensiformis) (UniProt P02866). The experiment in a line: compounds binding concanavalin A lectin – biochemical, small-molecule microarray, Alexa647 label, 635 nm, artefact control for SMM control protein annotation, primary screen (AID 1127).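 Note: z combines 667 nm emission intensity with signal-to-noise across three replicate slides.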 Particulars: ConA-A647 binding fluorescence, higher = more signal.

Activity calls are given as the source filed them.

Sequence of Concanavalin-A (Canavalia ensiformis) (P02866 whole entry, looked up): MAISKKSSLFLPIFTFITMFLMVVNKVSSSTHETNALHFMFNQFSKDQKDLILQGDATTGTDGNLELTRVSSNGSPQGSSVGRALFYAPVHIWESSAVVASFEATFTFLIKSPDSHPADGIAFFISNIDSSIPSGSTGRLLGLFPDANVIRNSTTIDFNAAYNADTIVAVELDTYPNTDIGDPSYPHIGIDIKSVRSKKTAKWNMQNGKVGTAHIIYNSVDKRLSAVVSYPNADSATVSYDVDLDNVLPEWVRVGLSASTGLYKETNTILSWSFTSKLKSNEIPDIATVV
Sequence of Left-right determination factor 2 (Homo sapiens) (O00292 whole entry, looked up): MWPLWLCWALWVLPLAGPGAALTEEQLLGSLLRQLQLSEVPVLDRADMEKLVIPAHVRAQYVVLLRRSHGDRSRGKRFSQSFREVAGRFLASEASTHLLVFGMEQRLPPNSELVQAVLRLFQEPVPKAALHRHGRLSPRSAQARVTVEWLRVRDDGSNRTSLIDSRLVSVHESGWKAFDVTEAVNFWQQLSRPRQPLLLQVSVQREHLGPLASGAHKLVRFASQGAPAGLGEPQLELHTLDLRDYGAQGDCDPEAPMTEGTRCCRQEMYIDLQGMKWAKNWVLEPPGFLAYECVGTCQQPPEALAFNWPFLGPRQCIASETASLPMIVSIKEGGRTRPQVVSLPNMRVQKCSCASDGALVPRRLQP
Sequence of Albumin (Bos taurus) (P02769 whole entry, looked up): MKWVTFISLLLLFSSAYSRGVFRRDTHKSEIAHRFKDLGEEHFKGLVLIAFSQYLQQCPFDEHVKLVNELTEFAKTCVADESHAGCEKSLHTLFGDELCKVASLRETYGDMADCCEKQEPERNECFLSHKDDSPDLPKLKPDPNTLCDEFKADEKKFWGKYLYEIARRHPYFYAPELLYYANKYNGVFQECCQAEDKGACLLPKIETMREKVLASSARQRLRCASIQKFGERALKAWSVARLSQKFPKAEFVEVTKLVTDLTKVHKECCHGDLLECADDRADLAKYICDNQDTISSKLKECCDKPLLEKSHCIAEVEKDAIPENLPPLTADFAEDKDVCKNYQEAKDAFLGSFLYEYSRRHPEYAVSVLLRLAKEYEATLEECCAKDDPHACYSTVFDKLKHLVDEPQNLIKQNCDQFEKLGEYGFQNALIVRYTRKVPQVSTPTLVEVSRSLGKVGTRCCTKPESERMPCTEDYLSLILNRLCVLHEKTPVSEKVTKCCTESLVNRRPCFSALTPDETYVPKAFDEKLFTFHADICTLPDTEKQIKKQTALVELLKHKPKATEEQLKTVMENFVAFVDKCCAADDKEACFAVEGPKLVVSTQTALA
Sequence of Alpha-bungarotoxin (Bungarus multicinctus) (P60615 whole entry, looked up): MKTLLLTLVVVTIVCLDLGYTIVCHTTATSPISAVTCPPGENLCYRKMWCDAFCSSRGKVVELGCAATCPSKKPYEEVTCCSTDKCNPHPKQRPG
Sequence of Torsin-1A-interacting protein 1 (Homo sapiens) (Q5JTV8 whole entry, looked up): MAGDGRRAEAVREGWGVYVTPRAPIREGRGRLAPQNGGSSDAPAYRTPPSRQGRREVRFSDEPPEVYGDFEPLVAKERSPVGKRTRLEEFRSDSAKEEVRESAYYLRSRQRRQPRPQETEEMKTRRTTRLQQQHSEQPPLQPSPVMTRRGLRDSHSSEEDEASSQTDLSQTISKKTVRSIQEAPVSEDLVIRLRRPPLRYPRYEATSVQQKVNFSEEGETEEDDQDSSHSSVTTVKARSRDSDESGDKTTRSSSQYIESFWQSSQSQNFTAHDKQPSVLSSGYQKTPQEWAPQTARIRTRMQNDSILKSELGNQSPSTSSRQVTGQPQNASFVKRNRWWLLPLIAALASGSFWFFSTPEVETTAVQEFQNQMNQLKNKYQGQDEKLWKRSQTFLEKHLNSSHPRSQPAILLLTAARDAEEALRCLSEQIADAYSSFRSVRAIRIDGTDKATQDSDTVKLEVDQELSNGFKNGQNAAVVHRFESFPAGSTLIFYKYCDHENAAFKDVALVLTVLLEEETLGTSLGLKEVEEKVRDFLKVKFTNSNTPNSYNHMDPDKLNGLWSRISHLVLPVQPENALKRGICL

For `COc1cccc(C)c1NC(=O)O[C@H]1[C@H](OC(=O)Nc2ccccc2)[C@H](OC(=O)Nc2ccccc2)[C@@H](OC)O[C@@H]1CO`, the composite z-score in assay [1] is 1.3; in assay [3] it was -0.183; in [4], 1.81; in assay [5] it was 0.645; in assay [6] it was 0.0775; in assay [7], 0.775. Also, the composite z-score is -0.236 in assay [8]; 0.0722 in assay [9]; 1.3 in [10]; 0.958 in assay [11]; -0.0647 in [13]; 0.0564 in [14]. Moreover, the composite z-score in assay [15] was 0.54; in [16], 2.48; in [17], 0.25; in [18], 1.34; in [19], -1.05; in assay [20], 1.17. Besides, in assay [2], the z-score was -2.96. Moreover, in assay [12], the composite Z-score is -0.922 (inactive).
As to `CC[C@@H]1[C@@H]2C3C(=O)N(CC)C(=O)C3CC(=O)[C@@H]2[C@H](c2ccc(C)cc2)N1S(=O)(=O)c1ccc(C)cc1` (stereo not given in full), the composite z-score in [1] is 1.42; in [3] it was 0.336; in assay [4], 0.742; in assay [5], 0.409; in assay [6], -0.0761; in assay [7], 0.232. For the same compound, the composite z-score in assay [8] is -0.546; in assay [9] it was 1.22; in assay [10], 0.564; in assay [11], 0.701; in assay [13], 0.0077; in assay [14], 0.131. The composite z-score is 0.749 in [15]; 2.61 in [16]; 1.64 in [17]; 1.34 in assay [18]; -0.337 in assay [19]; 0.876 in [20]. In addition, in [2], the z-score was -1.64. The composite Z-score in assay [12] was -0.304 (inactive).
`COc1cc(C(O)C2C=CC3C(=O)N(C)C(=O)C3N2NC(=O)OC(C)(C)C)cc(OC)c1OC` (stereo not given): the composite z-score in assay [1] stood at 0.968; in assay [3] it was 0.0493; in assay [4], 1.34; in [5], 0.12; in [6], 0.343; in [7], 0.848. Also, the composite z-score in assay [8] is 1.6; in assay [9], 0.102; in assay [10], 0.312; in [11], 1.03; in [13] it was 0.576; in assay [14] it was 0.46. The composite z-score in assay [15] was 0.682; in assay [16], 2.63; in assay [17], 0.954; in assay [18], 1.26; in [19] it was -0.217; in assay [20], 0.92. In addition, the z-score in [2] was -0.639. Moreover, in assay [12], the composite Z-score is 0.523 (inactive).
For `COC(=O)[C@@]1(Cc2ccc(F)cc2)[C@H]2c3cc(C(=O)N(C)C)n(Cc4ccc(C)c(F)c4F)c3C[C@H]2CN1C(=O)c1ccccc1`, the composite z-score is 1.33 in [1]; -0.0601 in assay [3]; 1.61 in assay [4]; 0.962 in [5]; 0.0037 in assay [6]; 0.141 in [7]. The composite z-score in assay [8] was -0.0053; in assay [9], 0.692; in [10] it was 0.298; in assay [11], 0.751; in [13], 0.243; in assay [14], 0.0742. The composite z-score was 0.713 in [15]; 3.15 in [16]; -0.0137 in assay [17]; 1.07 in [18]; -0.991 in assay [19]; 0.879 in assay [20]. For the same compound, the z-score in [2] was -1.34. Moreover, the composite Z-score in [12] is 0.818 (inactive).
Take `CN(C)C(=O)[C@@]1(CCS(=O)(=O)c2ccccc2)N=C(c2ccc(OCCCO)cc2)O[C@H]1c1ccccc1CN=[N+]=[N-]`: the composite z-score in [1] was 1.42; in [3], 0.446; in [4], 1.42; in assay [5], -0.335; in assay [6], 0.063; in [7] it was 0.108. Also, the composite z-score in [8] is -0.274; in assay [9], 1.09; in assay [10] it was 1.06; in [11], 0.9; in [13], 0.167; in assay [14] it was -0.0478. Moreover, the composite z-score in assay [15] came to 0.553; in assay [16] it was 2.45; in [17], 0.527; in assay [18], 1.3; in [19], 0.205; in assay [20], 1.08. Moreover, in assay [2], the z-score is -1.28. Further, the composite Z-score in [12] was 0.24 (inactive).
On to `COc1ccc(CCNC(=O)[C@@H]2c3ccccc3C(=O)N(Cc3ccccc3C(F)(F)F)[C@H]2c2ccc(CO)cc2)cc1`, for which the composite z-score in [1] was 1.47; in assay [3], -1.27; in [4], -0.22; in assay [5] it was -0.181; in assay [6], -0.0735; in [7] it was -0.154. The composite z-score is -0.559 in [8]; 0.381 in [9]; -0.278 in assay [10]; -0.187 in assay [11]; -0.246 in assay [13]; -0.0664 in assay [14]. In addition, the composite z-score is 0.466 in assay [15]; 1.29 in assay [16]; 0.57 in assay [17]; 0.501 in assay [18]; -1.34 in [19]; -0.272 in [20]. In addition, the z-score in assay [2] is -1.2. Also, the composite Z-score in assay [12] is 1.36 (inactive).

Values taken from PubChem BioAssay.
